Assay outcomes from PubChem BioAssay.
Pf growth 48h: inhibits P. falciparum growth in the first generation, 48 h. P. falciparum luciferase growth in erythrocytes, 48 h. Potency, µM (highest dose often 28.7 µM), for the others: at the top dose activity change, negative = inhibition, hits mostly inhibitors. actives 5.9% (n = 310,000); note: potency is the fitted concentration of half-maximal effect; % is set by controls: 0 for no effect and ±100 for the full control effect
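A one-generation exposure of luciferase-tagged malaria parasites in RPMI 1640/Albumax erythrocyte culture, 37 C and 5% CO2. Inhibition is inferred from decreased luminescence after adding detection reagent.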
NS1 function inh: influenza NS1 inhibition | AID 2326 | Potency, µM (titrated, usually from 46.1 µM), for the others: at the top dose activity, positive = more growth | actives 0.4% (n = 270,000); calls by dose curve; note: potency is the fitted concentration of half-maximal effect; actives are rising curves; nearly all actives have a fitted effect of over 50% in size
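S. cerevisiae expressing influenza A NS1, grown in glucose, washed, then diluted 1:100 into pH 6.0 -URA galactose medium with 23 nl compound. Growth recovery read as OD600; NS1-free strain serves as control.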
FBPA Giardia inh: Giardia lamblia aldolase inhibition; A8B2U2; purified Giardia FBPA; Potency, µM (highest dose often 59.6 µM), without a hit: at the top dose activity, negative = inhibition, usual class: inhibitors; actives 0.71% (n = 290,000); note: potency is the fitted concentration of half-maximal effect; % is set by controls: 0 for no effect and ±100 for the full control effect; nearly all actives have a fitted effect of over 55% in size
Target sequence (A8B2U2 whole entry, looked up): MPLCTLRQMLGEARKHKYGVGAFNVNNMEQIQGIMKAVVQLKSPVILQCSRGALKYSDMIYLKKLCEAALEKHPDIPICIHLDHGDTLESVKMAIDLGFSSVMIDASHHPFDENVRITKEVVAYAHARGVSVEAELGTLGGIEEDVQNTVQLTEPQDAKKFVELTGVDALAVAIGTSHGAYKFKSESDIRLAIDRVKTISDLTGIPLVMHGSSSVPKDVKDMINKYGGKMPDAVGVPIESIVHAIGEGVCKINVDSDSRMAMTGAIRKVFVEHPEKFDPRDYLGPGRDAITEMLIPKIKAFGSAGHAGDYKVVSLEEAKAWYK
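40 nM FBPA preincubated 10 min at RT with compound (up to 57.5 uM final), then substrate plus GAPDH/TPI/NAD/arsenate coupling and diaphorase/resazurin added. Fluorescence read after 20 min at RT, 525/598 nm.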
Shiga toxin inh: Shiga toxin inhibition; Vero cells, Shiga toxin protein synthesis inhibition reporter; inhibition, % at 38.7 µM; actives 9.2% (n = 290,000); AID 2315; in the data active = inhibition mostly above about 28%, no sharp cut-off; inactive = mostly below about 43%; note: 0% is about no effect
Pf growth 96h: inhibits malaria parasite growth, 96 h. Potency, µM (top dose mostly 28.7 µM), for inactives: top-dose activity change, negative = inhibition, most hits filed as inhibitors. actives 6.9% (n = 320,000). P. falciparum luciferase reporter growth, 96 h; note: potency is the fitted concentration of half-maximal effect; % is set by controls: 0 for no effect and ±100 for the full control effect
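Plates of compound plus infected erythrocytes (2% hematocrit, 0.05% parasitemia final) incubate 96 hours, 37 C, 5% CO2. Detection reagent added; reduced luminescence from the parasites' luciferase reporter flags inhibition.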
CHX counter: affects cycloheximide protein synthesis inhibition readout, counter-screen; cell reporter, cycloheximide protein synthesis inhibition counterscreen; max response, %; actives 12% (n = 300,000); in the data active = max response mostly above about 13%, no sharp cut-off; inactive = mostly below about 14%; note: read at 38.3 µM for the half of the compounds with a filed dose; 0% is about no effect
The depositor's hits bear a star; i = inactive; ? = inconclusive; nt = no result shown. Hits are enriched below; roughly 21% of the tested compounds scored in any of these assays. Unless noted, calls come from the whole dose curve; as a rule, active = well fitted curve in the direction sought with a large enough effect; inconclusive = small, poorly fitted or top-dose-only effect, or another doubt; inactive = no such curve, though single readings can be large; an effect the other way counts as inactive or inconclusive.

SMILES	Pf growth 48h	NS1 function inh	FBPA Giardia inh	Shiga toxin inh	Pf growth 96h	CHX counter
CCCN(C(=O)COC(=O)C12CCC(=O)N1c1ccccc1S2)c1c(N)n(Cc2ccccc2)c(=O)[nH]c1=O (centres undefined)	3.9%	-12.8%	nt	1.9	17.6%	7.8
Cc1cc(C)c(NC(=O)CN2C(=O)CC(C)S(=O)(=O)c3ccccc32)c(C)c1 (centres undefined)	-10.2%	13.0%	5.8%	-6.9	51.1%	12.6
O/C(=C\c1ccc2ccccc2n1)c1ccc(O)cc1O	364.7%	nt	-1.4%	38.9*	i	32.7*
CCN(CC)S(=O)(=O)c1cc(NC(=O)c2ccc(Br)s2)ccc1C	?	11.8%	-10.0%	77.4*	14.7µM*	63.8*
O=C(Nc1nc2c(s1)CN(Cc1ccccc1)CC2)c1cccc(S(=O)(=O)N2CCc3ccccc32)c1	?	29.2%	nt	-11.4	8.28µM*	2.7
COc1ccc(C2C(C#N)=C(N)OC3=C2C(=O)CCC3)cc1Cn1nc(C)c([N+](=O)[O-])c1C (centres undefined)	11.7µM*	-4.0%	-0.9%	-5.7	24.0%	-2.3
COc1ccc(N(CC(=O)NCc2ccccc2OC)S(=O)(=O)c2c(C)nn(C)c2C)cc1	nt	-32.8%	5.1%	-5.8	46.3%	-0.6
CN1CCN(c2ccc(NC(=O)Cc3ccccc3)cc2)CC1	103.3%	-2.5%	5.9%	75.1*	nt	55.1*
CNc1nc(-c2cccnc2)nc2ccccc12	nt	nt	-1.1%	nt	nt	nt
Cc1nn(C)c(C)c1NC(=O)c1ccccc1NC(=O)Nc1ccccc1	-2.9%	-1.8%	-0.5%	5.0	21.3%	-4.1
CC1CSc2ccccc2NC1=S (centres undefined)	-7.1%	0.0%	-27.6%	-1.3	-29.0%	-1.1
Cc1cccc(Cl)c1NC(=S)NCCc1ccccn1	-14.0%	0.9%	-7.1%	-6.0	5.5%	-1.0
Cc1cccc(NC(=O)c2cccc(NC(=O)Cc3cccs3)c2)c1	?	-0.5%	-1.3%	92.0*	?	27.1*
NC(=O)C1CCN(c2nc(-c3ccccc3)cs2)CC1	15.8%	nt	nt	nt	?	nt
COc1ccc(C(C)=O)c(Oc2ccc(S(=O)(=O)N3CCOCC3)cn2)c1	8.28µM*	nt	nt	nt	?	nt
Cc1cc(SCC(=O)OCC(=O)N(C)c2ccccc2)nc2ccccc12	-1.2%	nt	nt	nt	3.6%	nt
Brc1ccc(C2=CC(c3ccco3)n3nnnc3N2)cc1 (centres undefined)	25.0%	4.2%	4.3%	56.8*	10.9%	16.5*
N#C/C(=C/c1ccc(N2CCOCC2)o1)C(=O)NC1CCCCC1	?	-3.3%	-18.6%	36.4	210.9%	18.6*
CCC(C)[C@H](NC(=O)[C@@H]1Cc2c([nH]c3ccccc23)C2c3ccccc3C(=O)N21)C(=O)NCC1CCCO1 (some centres undefined)	-37.8%	-3.3%	-1.9%	-11.3	?	-3.5
CCOC(=O)C(=CNc1nc(-c2ccc3ccccc3c2)cs1)C(=O)OCC	79.3%	-3.2%	3.4%	38.0*	74.3%	26.8*
Cc1ccc(CC(=O)N/N=C/c2ccc3c(c2)OCO3)cc1	60.1%	nt	2.1%	42.9*	-8.3%	25.8*
Cc1cc(-c2nnc(CCC(=O)NC(C)c3ccccc3Cl)o2)no1 (centres undefined)	13.3%	nt	3.7%	-4.6	22.7%	-4.5
COC(=O)[C@@]1(Cc2ccc(F)cc2)[C@H]2c3cc(C(=O)N(C)C)n(Cc4ccccc4)c3C[C@H]2CN1C(=O)c1ccccc1	2.94µM*	13.2%	-9.2%	-10.7	3.29µM*	-2.5
COc1ccc(C)cc1NC(=O)NC1CCCc2ccccc21 (centres undefined)	11.7µM*	5.8%	1.0%	-2.8	16.2%	-4.5
CCN(CCCNC(=O)CNC(=O)c1nn(-c2ccc(OC)c(OC)c2)c(=O)c2ccccc12)c1ccccc1	11.7µM*	4.5%	-2.3%	-2.5	?	-1.7
SMILES	Pf growth 48h	NS1 function inh	FBPA Giardia inh	Shiga toxin inh	Pf growth 96h	CHX counter
COc1cc(CN(C)CC(=O)c2[nH]c(C)c(C(C)=O)c2C)ccc1OC(F)F	?	3.3%	-12.9%	7.2	?	-2.5
CC[C@H](C)[C@H](NC(=O)[C@H](CCC(=O)O)NC(=O)[C@H](CO)NC(=O)[C@@H](NC(=O)[C@H](C)N)C(C)C)C(=O)N[C@@H](CCC(N)=O)C(=O)N[C@@H](CC(C)C)C(=O)N[C@@H](CCSC)C(=O)N[C@@H](Cc1cnc[nH]1)C(=O)N[C@@H](CC(N)=O)C(=O)N[C@@H](CC(C)C)C(=O)NCC(=O)N[C@@H](CCCCN)C(=O)N[C@@H](Cc1cnc[nH]1)C(=O)N[C@@H](CC(C)C)C(=O)N[C@@H](C)C(=O)N[C@@H](CO)C(=O)N[C@H](C(=O)N[C@@H](CCC(=O)O)C(=O)N[C@@H](CCCNC(=N)N)C(=O)N[C@@H](CCSC)C(=O)N[C@@H](CCC(N)=O)C(=O)N[C@@H](Cc1c[nH]c2ccccc12)C(=O)N[C@@H](CC(C)C)C(=O)N[C@@H](CCCNC(=N)N)C(=O)N[C@@H](CCCCN)C(=O)N[C@@H](CCCCN)C(=O)N[C@@H](CC(C)C)C(=O)N[C@@H](CCC(N)=O)C(=O)N[C@@H](CC(=O)O)C(=O)N[C@H](C(=O)N[C@@H](Cc1cnc[nH]1)C(=O)N[C@@H](CC(N)=O)C(=O)N[C@@H](Cc1ccccc1)C(=O)O)C(C)C)C(C)C	nt	nt	1.2%	8.3	nt	-3.6
COc1cccc(-c2ccc3ncnc(N4CCN(C)CC4)c3c2)c1	nt	nt	-1.6%	nt	nt	nt
COc1ccccc1CCNC(=O)C(=O)NCCC1CCCCN1S(=O)(=O)c1ccccc1 (centres undefined)	49.8%	nt	nt	nt	82.2%	nt
O=C(COc1ccccc1Cl)NCc1ccco1	27.5%	-6.1%	4.2%	30.3	nt	22.5*
Nc1cc(C(=O)OCC(=O)N2CCOCC2)ccc1Cl	80.0%	9.1%	3.2%	57.9*	99.4%	35.4*
N#Cc1ccc(OCC(=O)Nc2nc(-c3cccnc3)cs2)cc1	11.7µM*	nt	nt	nt	?	nt
Cc1cc(C(=O)NNC(=O)Nc2ccccc2)no1	3.4%	0.1%	0.7%	1.2	13.0%	-0.9
Cc1ccc2nc(-c3ccc(S(=O)(=O)N4CCOCC4)cc3)cn2c1	45.2%	1.7%	-4.8%	38.6	nt	23.8*
O=C(c1cc(C(=O)NCCc2ccccc2)c(=O)n(CCc2ccccc2)c1)c1cc(Cl)ccc1O	0.828µM*	16.7%	-5.1%	-3.7	0.415µM*	-4.6
CC(OC(=O)Cn1[nH]c(=O)c2ccccc2c1=O)C(=O)Nc1ccc(F)cc1Cl (centres undefined)	?	nt	nt	nt	13.1%	nt
CCC(C)(CN(C)C)OC(=O)c1ccccc1 (centres undefined)	32.7%	nt	nt	nt	3.5%	nt
Cc1ccc(OCC(=O)NC2CCCC(C)C2C)c([N+](=O)[O-])n1 (centres undefined)	18.4%	nt	nt	nt	14.9%	nt
CC1=CC(C)C(CN(CCC[N+](C)(C)C)C(=O)Nc2ccccc2)C(C)C1 (centres undefined)	?	-5.1%	2.1%	16.1	11.7µM*	8.4
COc1ccc(NC(=O)c2ccccc2SC)cc1OC	nt	-10.3%	-1.3%	-5.3	-27.6%	8.5
Clc1ccc2nc(C3CCN(Cc4ccccc4)CC3)[nH]c2c1	-19.9%	-11.1%	3.4%	-8.0	?	-3.1
CC(C)[C@@H](CC(=O)N[C@@H]1CCNC[C@H]1C(=O)N[C@H](CC(=O)N[C@@H](CCC(=O)O)CC(=O)O)Cc1ccccc1)NC(=O)C[C@H](CO)NC(=O)[C@@H]1CCCC[C@H]1N	nt	nt	13.9%	nt	nt	nt
COc1ccc(C2c3ccc(O)cc3Oc3ncn(CCN4CCOCC4)c(=N)c32)cc1 (centres undefined)	?	-4.1%	-0.1%	-9.0	-27.4%	-2.4
O=C(NC(=S)Nc1ccc(CN2CCOCC2)cc1)c1ccccc1[N+](=O)[O-]	-11.8%	-5.2%	2.9%	2.3	13.2%	13.4
CC1CCCN(C(=O)COC(=O)c2cc(-c3cccs3)nn2-c2ccccc2)C1 (centres undefined)	0.9%	nt	nt	nt	43.2%	nt
CCOC(=O)c1ccc(NC(=O)c2ccc(NS(C)(=O)=O)cc2)cc1	?	-4.7%	5.1%	15.4	-1.7%	11.7
Cn1nc(C(=O)NNC(=O)c2ccccc2Br)c2ccccc2c1=O	-16.0%	nt	nt	nt	-4.3%	nt
COc1ccc(OC)c(-c2cc(C3CCN(c4ncccc4[N+](=O)[O-])CC3)[nH]n2)c1	8.28µM*	24.4%	-8.6%	5.3	9.28µM*	3.9
CCC1=C2CC[C@H]3C(=O)N(c4ccccc4)C(=O)[C@H]3[C@H]2[C@@]2(Cc3ccccc3)C(=NCc3ccccc3)OC(=O)N2C1=O	nt	nt	2.8%	nt	nt	nt
